# PG9 Ab binder: small molecules binding HIV-1 gp120 antibody PG9. TR-FRET gp120-PG9 antibody binding. inhibition, % at 6.7 µM. 360,000 tested, 0.43% active; in the data active = inhibition above about 8.5%
# NR1D1 modulator: modulates human Rev-erb alpha binding to DNA. Rev-erbα–FITC-DNA binding, fluorescence polarization, 90 min. activity, % at 10 µM. P20393. 370,000 tested, 0.79% active;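 active = activity above about 14%, limit read from the data; passing the limit was not always enough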;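 note: 0% = DMSO wells with 35 nM protein and 100% = DMSO wells with 750 nM protein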
# aDG glyco up: increases alpha dystroglycan glycosylation; Pro5-aDG cells, alpha-DG glycosylation AlphaScreen (IIH6); 0% Pro5, 100% B10-LARGE cell signal; activation, % at 10 µM; 360,000 tested, 0.22% active; AID 624168;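 active = activation of at least 8% versus controls, or a plate z-score of at least 8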;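 note: Pro5 are CHO cells carrying HIG-tagged alpha-DG that lacks glycosylation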
# p47phox inh: blocks human p47phox regulatory protein of NADPH oxidases; 220,000 tested, 0.53% active; p47phox/p22phox peptide binding, fluorescence polarization, 2 h; inhibition, % at 24.7 µM; P14598;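 active = inhibition above about 30%, limit read from the data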;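 note: 0% = p47phox with labelled peptide and 100% = labelled peptide alone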
# EBNA-1 inh: blocks EBNA-1 binding to DNA. EBNA-1 DNA binding, fluorescence polarization. AID 1950. 300,000 tested, 0.34% active. inhibition, % at 14.8 µM; in the data active = inhibition above about 28%
# ZTA counter: ZTA (EBV) inhibition in EBNA-1 counter-screen | 320,000 tested, 0.15% active | AID 2234 | ZTA-DNA binding, fluorescence polarization | inhibition, % at 11 µM; in the data active = inhibition above about 33%
# Target sequence (P03206 whole entry, looked up): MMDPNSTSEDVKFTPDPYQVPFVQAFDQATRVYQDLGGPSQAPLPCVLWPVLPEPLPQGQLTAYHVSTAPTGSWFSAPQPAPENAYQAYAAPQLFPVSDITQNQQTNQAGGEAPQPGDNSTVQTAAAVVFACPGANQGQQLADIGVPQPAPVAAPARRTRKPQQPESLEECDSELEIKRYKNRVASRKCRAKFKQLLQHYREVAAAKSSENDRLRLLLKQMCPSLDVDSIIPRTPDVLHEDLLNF
# ZTA inh confirm: confirmation of Epstein-Barr virus ZTA DNA binding inhibitors | shares compounds with ZTA counter | Zta-ZRE DNA binding, fluorescence polarization | inhibition, % at 11.1 µM | 320 tested, 30% active;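 active = mean inhibition across triplicate runs above the hit threshold derived for the original primary screen, cut at about 33% in these data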;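 note: 0% = Zta with DMSO and 100% = wells lacking Zta protein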
# EBNA-1 counter: EBNA-1 DNA binding inhibition, counter-screen for ZTA. shares compounds with ZTA counter. fluorescence polarization. inhibition, % at 14.8 µM. 320 tested, under 10 active. AID 2362; call rule not given here
# The depositor's hits bear a star; / = no result given. Sampled rows, rich in hits. Any-hit rate of the full collection: about 1.9%.
SMILES,PG9 Ab binder,NR1D1 modulator,aDG glyco up,p47phox inh,EBNA-1 inh,ZTA counter,ZTA inh confirm,EBNA-1 counter
COC(=O)[C@]12C[C@H](CC(=O)N3CCOCC3)C(=O)N(Cc3cccc4ccccc34)C1=C[C@H](C(C)C)O[C@@H]2C1CC1,/,4.3,/,/,/,/,/,/
Cc1cc(=O)oc2cc(NC(=O)c3ccnn3C)ccc12,/,/,0.3,/,0.7,-7.0,/,/
CC1Cc2nc(SCC(=O)N3CCOCC3)n(C)c(=O)c2S1 (stereo not given),-2.1,-1.4,0.0,/,4.1,2.5,/,/
N#Cc1nc(/C=C/c2ccccc2)oc1NCCCN1CCOCC1,0.8,0.3,0.2,-9.5,4.2,33.1*,3.2,0.5
CC(C)(C)NC(=O)[C@H]1CCC2C3CCC4NC(=O)C=C[C@]4(C)C3CC[C@@]21C (stereo not given in full),/,2.5,/,/,/,/,/,/
Fc1ccc(-c2cc(-c3nnc4sc(-c5ccco5)nn34)[nH]n2)cc1,/,8.0,/,/,/,/,/,/
CCc1ccc(S(=O)(=O)/N=C2\C=C(Nc3ccc(C(=O)O)cc3)C(=O)c3ccccc32)cc1,-17.6,-17.9,0.2,/,-3.7,53.2*,51.8*,2.4
O=C(Cn1nnc(-c2ccc(N3CCOCC3)cc2)n1)c1cccc(F)c1,/,4.3,/,/,/,/,/,/
CCCCc1ccc(NC(=O)OC)cc1,0.3,-0.3,-0.2,-12.8,1.6,166.2*,0.1,2.9
CCOC(=O)c1cc(-c2ccccc2)sc1NC(=O)CN1C(=O)NC(CC)(c2ccc(F)cc2)C1=O (stereo not given),-0.7,6.7,0.0,-55.9,1.0,3.1,/,/
CCc1ccc(C(C)NC(=O)c2ccncc2)cc1 (stereo not given),-0.6,-0.1,0.5,/,-6.4,114.2*,-7.3,5.2
Cn1c(CCN2CCN(c3ccccn3)CC2)nc2cc(NC(=O)COc3ccc([N+](=O)[O-])cc3)ccc21,-3.1,-11.4,0.0,/,1.9,38.3*,21.0,-0.6
Cc1ccc(S(=O)(=O)/N=C2/C=C(Sc3ncn[nH]3)C(=O)c3ccccc32)cc1,/,/,-0.1,52.9*,0.4,41.0*,74.9*,-9.6
COc1cccc(NC(=O)CN(C)C(=O)/C=C/c2ccc(S(=O)(=O)N3CCCCCC3)cc2)c1,-2.0,0.1,-0.1,/,/,/,/,/
O=S1(=O)c2ccc(N3CCN(Cc4ccccc4F)CC3)cc2Oc2ccccc2CN1Cc1cn(Cc2ccccc2C(F)(F)F)nn1,/,3.3,/,/,/,/,/,/
CC(C(=O)O)N1C(=O)/C(=C/C=C/c2ccco2)SC1=S (stereo not given),-1.9,-23.9,0.4,/,25.8,57.7*,73.0*,9.4
Cc1cc(C(=O)O)ccc1-n1c(C)ccc1C,/,/,/,-24.8,23.4,55.3*,56.7*,9.3
CCN(C(=O)CSc1nnc(-c2cccnc2)n1Cc1ccco1)c1ccccc1,/,4.2,/,/,/,/,/,/
COc1cccc(C2C(C(=O)c3ccco3)=C(O)C(=O)N2CCN(C)C)c1OC (stereo not given),0.3,-0.5,-0.3,-2.9,-10.9,-8.5,/,/
O=C(COc1ccccc1/C=C\c1[nH]c(=O)[nH]c(=O)c1[N+](=O)[O-])Nc1ccccc1,-0.1,-0.5,-0.4,-8.6,-5.2,48.4*,71.6*,-0.7
O=C1CCC[C@H]2C[C@H](NCc3ccc(Cl)cc3)CC[C@]23CCCN13,/,0.1,/,/,/,/,/,/
CCCCn1c(N)c(N(CCOC)C(=O)CCCc2nc3ccccc3c(=O)[nH]2)c(=O)[nH]c1=O,0.9,-3.0,-0.4,/,1.8,136.5*,3.2,1.2
NS(=O)(=O)c1ccc(N2CCCCS2(=O)=O)cc1,/,1.9,/,/,/,/,/,/
Cc1cc(C)nc(NC(=O)NS(=O)(=O)Nc2ccc(Br)cn2)n1,/,/,2.2,-13.9,14.9,33.1*,-5.9,-2.6
Fc1ccc2[nH]c3c(N4CCc5ccccc5C4)ncnc3c2c1,-0.5,-7.6,1.9,-9.1,4.6,0.4,/,/
